In PubChem BioAssay (NCI) one finds growth data, which are given here for 40 compounds.

About 83,000 compounds went through this panel and 20% of them were active in at least one assay; those are over-represented in the sample as a whole.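 Single-concentration screen, 48 h exposure, 96-well plates. Endpoint: percent growth. Below 10 = active.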 Values without a mark were called inactive. Activity calls are given as the source filed them.

The subject of the assay is MCF7 breast. Kind of assay: NCI-60 one-dose screen, 48 h (100 = growth as untreated, 0 = no growth, -100 = all killed). The conditions noted are these: 10 µM unless noted. How it is done:
Growth inhibition of the MCF7 human tumor cell line is measured as a screen for anti-cancer activity. Cells are grown in 96 well plates and exposed to the test compound for 48 hours. Compounds are tested at a single concentration, which is 10^-5 M for most compounds. The reported endpoint is percent growth (GI% or GIPRCNT), where numbers from 0 - 100% represent growth inhibition, and numbers from -100% - 0 represent cell death. For example, a value of 40 represents 60% growth inhibition. A value of 0 means no net growth occurred over the course of the experiment. A value of -40 indicates 40% of cells at the beginning of the experiment died by the end of the experiment. A value of -100 means all cells are dead at the end of the experiment.
NCI-60 Human Tumor Cell Lines Screen was performed using the standard one-dose NCI protocol, which is described in more detail at https://dtp.cancer.gov/discovery_development/nci-60/default.htm.
Compounds with GIPRCNT values below 10 were considered active. Activity score was based on GIPRCNT using the following formula: […]
Score is 0 for GIPRCNT values of 100 or above, 50 for GIPRCNT values of 0, and 100 for GIPRCNT values of -100.
`O=C(/C=C/c1c[nH]c2ccccc12)c1ccc(O)c(CN2CCN(c3ccc(F)cc3)CC2)c1`: the growth was 98.5%. Next, `C=C1C(=O)O[C@H]2[C@H]1CC/C(Cn1cc(CNC(=O)Cc3cn(C(=O)c4ccc(Cl)cc4)c4ccc(OC)cc34)nn1)=C\CC[C@@]1(C)O[C@@H]21`: -62.7% (active). With `Nc1cccc(-c2nc3sccn3c2-c2ccnc(NCCNS(=O)(=O)c3ccc(C(F)(F)F)cc3)n2)c1`, the growth is 32.8%. In the case of `COc1cc(-c2nn(-c3cccc(NC(=O)Nc4cc(C(F)(F)F)cc(C(F)(F)F)c4)c3)cc2-c2ccncc2)ccc1Cl` it was 1.74% (active). In the case of `CCCCCCCCCCCCCCCCCCNC(=O)[C@H]1CSC(c2ccc(OC)cc2O)N1` (stereo not given in full) it was 23.7%; in that of `CC12CCC3C4(C)COC(c5ccco5)OC4CCC3(C)C1CC(C1=CCOC1=O)O2` (stereo not given), 98.9%. Next, `COc1ccc(-c2cc(-c3ccccc3)nc(SCCCC(=O)NO)n2)cc1OC`: 4.19% (active); `c1ccc(Nc2nc(Nc3ccccc3)nc(Nc3ccccc3)n2)cc1`: 65%. As to `O=c1cc/c(=N\Nc2ccccc2)c(=O)/c1=N/Nc1ccccc1`, the growth is 78.4%.

Consider `Cc1ccc(S(=O)(=O)/C(=C\c2ccc(Cl)cc2)C(=O)c2ccccc2)cc1`, for which the growth is 82.3%. On to `c1cc(C2=N[C@@H]3c4ccccc4C[C@@H]3O2)nc(C2=N[C@@H]3c4ccccc4C[C@@H]3O2)c1`, for which the growth is 88.1%.

Consider `C=C(C)[C@@H]1CC[C@]2(C(=O)N3CCNCC3)CC[C@]3(C)[C@H](CC[C@@H]4[C@@]5(C)C/C(=C/c6ccncc6)C(=O)C(C)(C)[C@@H]5CC[C@]43C)[C@@H]12`, for which the growth is 79.7%. Next, `O=[N+]([O-])c1cnc(Sc2ccncn2)s1`: 31.5%. In the case of `O=C(C1=Cc2cc3ccccc3n2Cc2cnnn21)c1ccccc1`, the growth is 35.2%. As to `Cc1cc(C2(c3cc(C)c(O)cc3C)OS(=O)(=O)c3ccccc32)c(C)cc1O`, the growth was 78.5%.

For `Cc1cccc(/C=N/Nc2cc(C)c3cccc(C)c3n2)n1`, the growth is 48.4%. As to `CC(C)(C)n1cc(-c2ccnc(NCCCNS(=O)(=O)c3ccc(Cl)cc3)c2)c(-c2cccc(O)c2)n1`, the growth is -12.1% (active). In the case of `CCN(CC)CCCNc1nccc2ccc(Cl)cc12` it was 94%; in that of `O=C(O)c1nc(-c2ccccc2)oc1N1CCOCC1`, 98.3%; in that of `O=C1/C(=C/c2ccc([N+](=O)[O-])cc2)CN(C(=O)CCN2CCC(=NO)CC2)C/C1=C\c1ccc([N+](=O)[O-])cc1`, -55.4% (active). Consider `COc1ccc(/C=C\c2cc(OC)c(OC)c(OC)c2)cc1OC(=O)c1cccc(Cn2cc(CCOC(=O)c3cccc(Cn4nnc5c4C(=O)c4ccccc4C5=O)c3)nn2)c1`, for which the growth is 8.36% (active). Turning to `CCOC(=O)c1c(/N=C2\SC(=O)/C(=C\C(=O)OC)N2NC)sc2c1CCN(C(=O)OCC)C2`, the growth is 98.7%. In the case of `CCNc1nc(S(=O)(=O)CC)nc2ccccc12` it was 95.8%; in that of `COc1ccc(S(=O)(=O)NCCCNc2nccc(-n3ccc4cccnc43)n2)cc1`, 98.7%; in that of `CC1CCC(C)N(C)C1` (stereo not given), 96.5%. For the compound `COc1ccc(-c2nc3sccn3c2/C=C/C(=O)c2cc(F)cc(F)c2)cc1`, the growth was 20.3%. Next, `CCOC(=O)c1ccc2c(c1)nc(-c1ccc(OCc3ccccc3)c(OC)c1)n2-c1cc(C(C)(C)C)[nH]n1`: 63.1%. Next, `COc1ccc(C(=O)N2NC(=O)/C(=C/c3cn(-c4ccccc4)nc3-c3ccccc3)N=C2c2ccccc2)cc1`: 98.9%; `COc1ccc(S(=O)(=O)NCCCNc2nccc(-c3c(-c4cccc([N+](=O)[O-])c4)nc4sccn34)n2)cc1`: 34.5%; `COc1ccc2cc(-c3ccc(-c4ccc(C(=N)N)cc4)s3)ccc2c1`: 73.2%. `Cc1cc(N/N=C/c2nc(-c3ccc(Br)cc3)oc2C)c2cc(Cl)ccc2n1`: the growth is -55% (active).

`COc1ccc(Nc2ncccc2C(=O)NCc2cn(Cc3cccc(Oc4ccccc4)c3)nn2)c(OC)c1`: the growth is 25%.

With `COc1ccc(Nc2nn3c(C)cc(C)nc3c2C(=O)Nc2ccc(C)cc2)c(OC)c1`, the growth was 101%. Next, `O=c1ccn(C2CC(O)C(O)C(CO)O2)c(=O)[nH]1` (stereo not given): 97.4%; `Cc1ccc(Nc2nnc(-c3ccc(Cl)cc3)o2)c(C)c1`: 56.9%. As for `Cn1c(=O)cc(NC(=O)CN2CCN(c3cc4c(cc3F)c(=O)c(C(=O)O)cn4C3CC3)CC2)[nH]c1=O`, the growth is 94.2%. In the case of `COc1ccc(-c2ccc(-c3ccc(-c4ccc(C(=N)N)cc4)s3)s2)cc1OC`, the growth is -19.8% (active). In the case of `COC1=C(OC)C(=O)C(CCCCCCCCCC[P+](c2ccccc2)(c2ccccc2)c2ccccc2)=C(C)C1=O` it was -49.9% (active); in that of `NC(=S)N/N=C1\CCCC(C(F)(F)F)C1` (stereo not given), 27.3%. `C/C=C/C1=CN2C(=O)c3cc(OC4OC(C)C(NC)C(C)(O)C4O)c(C)cc3N=C[C@@H]2C1` (stereo not given in full): the growth is 3.78% (active).
